From PubChem BioAssay (NCI)
Compounds without any hit were thinned out: in the full panel of roughly 83,000, 20% have a hit.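 A percent growth of 40 corresponds to 60% growth inhibition; 0 means no net growth; -100 means all cells died. Active threshold: below 10.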 Values without a mark were called inactive. Calls of active or inactive are those of the source.

Each compound was assayed on HL-60(TB) leukemia (assay: NCI-60 one-dose screen, 48 h (100 = growth as untreated, 0 = no growth, -100 = all killed)). Conditions: 10 µM unless noted.

Q: With `COc1ccc(S(=O)(=O)Nc2cc(Sc3cccc4cccnc34)c(O)c3ccccc23)cc1` as the compound, how does the growth read?
A: -18.8% (active)

Q: For `COc1c(O)cc2oc3cc(O[C@@H]4OC(C)[C@@H](O)[C@H](O)C4O)c(CC=C(C)C)c(O)c3c(=O)c2c1CC=C(C)C` (stereo not given in full), which growth is on record?
A: 90.4%

Q: For `O=C1/C(=C/c2cn(-c3ccccc3)nc2-c2ccccc2)SC(=S)N1c1ccc(Cl)cc1`, which growth is on record?
A: 86%

Q: For `CCOC(=O)C/C(=N\Nc1cc(=O)[nH]c2ccc(OC)cc12)C(=O)OCC`, which growth is on record?
A: 94%

Q: For `CCc1c(C)c2ccc(OCC(=O)N=Nc3c(O)[nH]c4ccccc34)c(C)c2oc1=O`, which growth is on record?
A: -22.3% (active)

Q: Which growth does the source give for `CCN1/C(=C/C=C/C=C/c2sc3ccccc3[n+]2CC)Sc2ccccc21` here?
A: -58.4% (active)

Q: For `C=C[C@H]1CCC/C=C/[C@@H]2C[C@H](O)C[C@H]2[C@H](O)/C=C/C(=O)O1`, which growth is on record?
A: -0.65% (active)

Q: Which growth does the source give for `NC(=O)c1ccc(NC(=O)c2oc3ccccc3c2-c2cnn(-c3ccccc3)c2)cc1` here?
A: 98.4% [50 µM]

Q: `C[n+]1ccccc1/C=C/c1ccc2cccc(O)c2n1` was tested. Which growth did it give?
A: 79.2%

Q: Which growth does the source give for `Cc1ccc(NC2CC(=O)N(c3c(C)cc(C)cc3C)C2=O)c(C)c1` (stereo not given) here?
A: 102%

Q: How did the growth turn out when `O=C(O)c1cc(I)ccc1O` was run?
A: 103%

Q: How did the growth turn out when `Nc1c(C(=O)Nc2ccccc2)sc2nc3c(cc12)CCCC3` was run?
A: 15.5%

Q: For `CCN(C(=O)N1CCN(c2cc3c(cc2F)c(=O)c(C(=O)O)cn3C2CC2)CC1)c1nc(-c2ccccc2)cs1`, which growth is on record?
A: -34% (active)

Q: Which growth does the source give for `Cc1ncc(C(=O)Nc2ccc(CN3CCN(C)CC3)c(C(F)(F)F)c2)cc1C#Cc1ccc(N)nc1` here?
A: 17.6%

Q: Which growth does the source give for `O=C(O)c1ccc(-c2nn(-c3ccc(C(F)(F)F)cc3)cc2CNc2ccc(Oc3ccccc3)cc2)cc1` here?
A: 35.5%

Q: Which growth does the source give for `O=c1cc(-c2ccccc2)nc2cc(-c3ccco3)[nH]n12` here?
A: 82.7%

Q: Which growth does the source give for `Cc1ccc(-c2nnc(SCc3nc(N)nc(Nc4ccccc4F)n3)n2-c2ccccc2)cc1` here?
A: -21.3% (active)

Q: `Cc1cc(=O)oc2c1ccc1oc(C(=O)c3ccccc3)c(C)c12` was tested. Which growth did it give?
A: 75.2%

Q: With `Cc1ccc2c(c1)C(=O)/C(=C/c1ccc(OCC(=O)c3ccccc3)cc1)O2` as the compound, how does the growth read?
A: 69.9%

Q: How did the growth turn out when `Cc1ccc(S(=O)(=O)NC(=O)NCCSSCCNC(=O)NS(=O)(=O)c2ccc(C)cc2)cc1` was run?
A: 102%

Q: With `CC(=O)C[n+]1ccccc1Sc1ccc(Cl)cc1` as the compound, how does the growth read?
A: 28.4%

Q: `Cc1ccc(Cn2c(-c3nonc3N)nc3ccccc32)cc1` was tested. Which growth did it give?
A: 71.8%

Q: How did the growth turn out when `N#Cc1cnc2cc(OC[C@@H](O)CO)c(NC(=O)CC3CSSC3)cc2c1Nc1ccc(OCc2cccc(F)c2)c(Cl)c1` was run?
A: -56.4% (active)

Q: `CCCCCCCCCCCCCCCCCCSC1=CC(=O)C(OC)=C(OC)C1=O` was tested. Which growth did it give?
A: 66.9%

Q: Which growth does the source give for `O=[N+]([O-])c1ccc(/C=N\Nc2ccccc2)cc1` here?
A: 94.6%

Q: `CCOc1ccc(/C=C/C(=O)c2ccccc2)cc1` was tested. Which growth did it give?
A: 70.3%

Q: With `COc1ccc(-c2nc(N/N=C/c3ccco3)nc(N3CCOCC3)c2C#N)cc1` as the compound, how does the growth read?
A: 94.8%

Q: How did the growth turn out when `O=S(Nc1ccccc1)c1ccc(Cl)cc1` (stereo not given) was run?
A: 90.8%

Q: With `O=C(O)C(Cc1ccccc1)N1C(=O)/C(=C/C(Cl)=C/c2ccc([N+](=O)[O-])cc2)SC1=S` (stereo not given) as the compound, how does the growth read?
A: -8.33% (active)

Q: For `CC1=C(C#N)C(=O)NC(C)C1` (stereo not given), which growth is on record?
A: 91%

Q: With `CNc1nc2c(s1)C(c1cc(F)ccc1F)CC(=O)N2` (stereo not given) as the compound, how does the growth read?
A: 46.7%

Q: How did the growth turn out when `COc1ccc(C2N(c3cc(OC)c(OC)c(OC)c3)C(=O)C2(F)F)cc1F` (stereo not given) was run?
A: 0.936% (active)

Q: Which growth does the source give for `COc1cc(C)cc2oc3oc(=O)c(-c4csc(-c5cc6ccccc6oc5=O)n4)cc3c(=O)c12` here?
A: 115%

Q: Which growth does the source give for `CCOC(=O)CCC(NC(=O)c1ccc(N)cc1)C(=O)OCC` (stereo not given) here?
A: 102%

Q: With `COc1ccc(NC(=O)Nc2ccc(OCCCCCC(=O)NO)cc2)cc1` as the compound, how does the growth read?
A: 97.6%

Q: For `CC/C(=C(/c1ccc(OCCN(C)C)cc1)c1ccc(OC(=O)CCCCC(=O)c2c(C)[nH]c(/C=C3\N=C(c4ccc[nH]4)C=C3OC)c2C)cc1)c1ccccc1`, which growth is on record?
A: 82.2%

Q: `Cc1ccc(-c2cnc3sc4ccc(Cl)cc4n23)cc1` was tested. Which growth did it give?
A: 90.5%

Q: For `COc1cccc(OCC(O)CN2CCN(c3ccccc3)CC2)c1` (stereo not given), which growth is on record?
A: 78.7%

Q: With `Cc1ccc(O)c(C(=O)c2ccccc2)c1` as the compound, how does the growth read?
A: 73.1%

Q: `NC1=Nc2ccccc2N(O)N1` was tested. Which growth did it give?
A: 88.4%
